The text below walks through data of PubChem BioAssay (EPA / NIEHS).

Each structure is given as a SMILES string. Values joined by “and” are separate entries in the source; they are usually repeats but may differ in a detail not shown here. Identical values can stand only once. A structure can be active in one record and inactive in another. Active and inactive are the calls of the source. Rule for the calls: active = hit-call score of the fitted dose curve at least 0.9, where 1 is the maximum; inactive = score below 0.9.

Read-out in test [1]: Interleukin-1 alpha (IL1a), IL1A (gene 3552)
Description: BSK_BF4T_IL1a: BioMAP Diversity Plus: BF4T Assay for Interleukin-1 alpha (IL1a) Biomarker Activity (AID 2284264). To be noted: primary human bronchial epithelial cells with fibroblasts. In a few lines: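 Human bronchial epithelial cells co-cultured with dermal fibroblasts, dosed and read at 24 h. Secreted/surface IL-1α quantified by ELISA; gain-of-signal fitted relative to DMSO baseline. Parallel SRB total-protein staining tracked cytotoxicity.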

Read-out in the next test: Decorin, DCN (gene 1634)
As to the kind of experiment: BSK_MyoF_Decorin: BioMAP Diversity Plus: MyoF Assay for Decorin Biomarker Activity (AID 2284265). To be noted: primary human lung fibroblasts. In a few lines: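 Human lung fibroblasts in the MyoF system were exposed to compound for 24 h, after which decorin was quantified by ELISA. Activity was fitted in the positive direction relative to DMSO negative control.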

Read-out in test [2]: KRT18 (gene 3875)
Description: BSK_BF4T_Keratin818: BioMAP Diversity Plus: BF4T Assay for Keratin 818 Biomarker Activity (AID 2284266). To be noted: primary human bronchial epithelial cells with fibroblasts. The method in brief: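 Co-culture of human bronchial epithelial cells and dermal fibroblasts, chemical exposure 24 h. Keratin 8/18 measured by ELISA; positive-direction fit vs DMSO. SRB total protein run in parallel cultures for cytotoxicity.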

Test [3] is described as follows: BSK_MyoF_SRB: Viability Assessment in the BioMAP Diversity Plus: MyoF Assay (AID 2284267).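 Note: total protein by SRB absorbance in parallel cultures as cytotoxicity measure.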 The settings on record: primary human lung fibroblasts. In a few lines:
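Cytotoxicity in primary human lung fibroblasts is gauged by SRB total-protein staining 24 h after dosing, with DMSO as the negative control.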

Read-out in test [4]: Matrix Metallopeptidase 1 (MMP1), MMP1 (gene 4312)
As to the kind of experiment: BSK_MyoF_MMP1: BioMAP Diversity Plus: MyoF Assay for Matrix Metallopeptidase 1 (MMP1) Biomarker Activity (AID 2284268). The settings on record: primary human lung fibroblasts. In a few lines:
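ELISA readout of MMP1 in primary human lung fibroblast cultures, 24 h post-dosing. Gain of signal versus DMSO vehicle control defines activity. Parallel SRB staining (0.1% after 10% TCA fixation, 560 nm) flags overt cytotoxicity.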

Read-out in test [5]: TIMP metallopeptidase inhibitor 1 (TIMP1), TIMP1 (gene 7076)
As to the kind of experiment: BSK_MyoF_TIMP1: BioMAP Diversity Plus: MyoF Assay for TIMP metallopeptidase inhibitor 1 (TIMP1) Biomarker Activity (AID 2284269). The settings on record: primary human lung fibroblasts. The method in brief: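 Primary human lung fibroblasts, MyoF multiplex system; chemical exposure 24 h; TIMP-1 by ELISA; positive fitting direction vs DMSO control.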

Read-out in test [6]: Matrix Metallopeptidase 1 (MMP1), MMP1 (gene 4312)
As to the kind of experiment: BSK_BF4T_MMP1: BioMAP Diversity Plus: BF4T Assay for Matrix Metallopeptidase 1 (MMP1) Biomarker Activity (AID 2284270). The settings on record: primary human bronchial epithelial cells with fibroblasts. In a few lines: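 Co-culture of human bronchial epithelial cells and dermal fibroblasts; MMP-1 levels measured by ELISA 24 hours after chemical dosing, relative to DMSO. Cytotoxicity checked in parallel cultures by SRB total-protein staining.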

Read-out in test [7]: Matrix Metallopeptidase 3 (MMP3), MMP3 (gene 4314)
As to the kind of experiment: BSK_BF4T_MMP3: BioMAP Diversity Plus: BF4T Assay for Matrix Metallopeptidase 3 (MMP3) Biomarker Activity (AID 2284271). To be noted: primary human bronchial epithelial cells with fibroblasts. In a few lines: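 Co-culture of human bronchial epithelial cells and dermal fibroblasts dosed 24 h; MMP-3 measured by ELISA, positive-direction fit versus DMSO. Cytotoxicity tracked by SRB total-protein staining (560 nm) in parallel cultures.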

Read-out in test [8]: Tissue plasminogen activator (tPA), PLAT (gene 5327)
As to the kind of experiment: BSK_BF4T_tPA: BioMAP Diversity Plus: BF4T Assay for Tissue plasminogen activator (tPA) Biomarker Activity (AID 2284272). The settings on record: primary human bronchial epithelial cells with fibroblasts. In a few lines:
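tPA level quantified by ELISA at 24 h post-treatment in bronchial epithelial/dermal fibroblast co-cultures, gain of signal scored against DMSO baseline. Parallel cultures stained with 0.1% SRB (560 nm) to flag overt cytotoxicity.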

Read-out in test [9]: Plasminogen Activator Inhibitor-1 (PAI1), SERPINE1 (gene 5054)
As to the kind of experiment: BSK_BF4T_PAI1: BioMAP Diversity Plus: BF4T Assay for Plasminogen Activator Inhibitor-1 (PAI1) Biomarker Activity (AID 2284273). The settings on record: primary human bronchial epithelial cells with fibroblasts. The method in brief:
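Co-culture of human bronchial epithelial cells and dermal fibroblasts exposed to compound for 24 h. PAI-1 measured by ELISA; activity fitted in positive direction versus DMSO. Parallel SRB staining assessed overt cytotoxicity.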

Test [10] can be described thus: BSK_BF4T_SRB: Viability Assessment in the BioMAP Diversity Plus: BF4T Assay (AID 2284274).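 For AC50: total cell protein by sulforhodamine B staining as a cytotoxicity measure.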 To be noted: primary human bronchial epithelial cells with fibroblasts. The method in brief:
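Co-culture of human bronchial epithelial cells and dermal fibroblasts (BioMAP BF4T) exposed 24 h. Total protein by sulforhodamine B staining (0.1% SRB after 10% TCA fixation, 560 nm) in parallel cultures; fitted vs DMSO.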

Read-out in test [11]: urokinase Plasminogen Activator (uPA), PLAU (gene 5328)
As to the kind of experiment: BSK_BF4T_uPA: BioMAP Diversity Plus: BF4T Assay for urokinase Plasminogen Activator (uPA) Biomarker Activity (AID 2284275). To be noted: primary human bronchial epithelial cells with fibroblasts. The method in brief: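 Co-culture of human bronchial epithelial cells and dermal fibroblasts; uPA quantified by ELISA 24 hours after dosing, fitted relative to DMSO. Parallel SRB total-protein staining assessed overt cytotoxicity.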

Read-out in test [12]: Matrix Metallopeptidase 9 (MMP9), MMP9 (gene 4318)
Description: BSK_BF4T_MMP9: BioMAP Diversity Plus: BF4T Assay for Matrix Metallopeptidase 9 (MMP9) Biomarker Activity (AID 2284276). To be noted: primary human bronchial epithelial cells with fibroblasts. The method in brief: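 Co-culture of human bronchial epithelial cells and dermal fibroblasts dosed for 24 h; MMP-9 quantified by ELISA and fitted upward versus DMSO. Cytotoxicity monitored in parallel cultures by SRB total-protein staining at the biomarker time point.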

Read-out in test [13]: Interleukin-8 (IL8), CXCL8 (gene 3576)
Description: BSK_IMphg_IL8: BioMAP Diversity Plus: IMphg Assay for Interleukin-8 (IL8) Biomarker Activity (AID 2284277). The settings on record: primary human endothelial cells with macrophages. The method in brief: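 Co-culture of human venular endothelial cells and macrophages exposed to chemicals for 24 h; IL-8 quantified by ELISA and compared against the DMSO baseline, with SRB total-protein staining in parallel cultures for cytotoxicity.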

Read-out in test [14]: Intercellular Adhesion Molecule 1 (ICAM1), ICAM1 (gene 3383)
Description: BSK_BE3C_ICAM1: BioMAP Diversity Plus: BE3C Assay for Intercellular Adhesion Molecule 1 (ICAM1) Biomarker Activity (AID 2284278).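 For outcome: cell-surface ICAM-1 protein level quantified by ELISA.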 The settings on record: primary human bronchial epithelial cells. The method in brief: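 Measured by ELISA: ICAM-1 expressed by primary human bronchial epithelial cells 24 h after compound treatment, with upward-direction fitting versus DMSO vehicle.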

Read-out in test [15]: Interferon-inducible T-cell alpha chemoattractant (ITAC), CXCL11 (gene 6373)
Description: BSK_BE3C_ITAC: BioMAP Diversity Plus: BE3C Assay for Interferon-inducible T-cell alpha chemoattractant (ITAC) Biomarker Activity (AID 2284279). The settings on record: primary human bronchial epithelial cells. The method in brief: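 Steps: dose human bronchial epithelial cells with chemical; incubate 24 h; measure I-TAC by ELISA; fit endpoint in positive direction against DMSO control. Cytotoxicity was checked in parallel cultures by SRB staining at harvest.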

Read-out in test [16]: Interleukin-8 (IL8), CXCL8 (gene 3576)
Description: BSK_BE3C_IL8: BioMAP Diversity Plus: BE3C Assay for Interleukin-8 (IL8) Biomarker Activity (AID 2284280). The settings on record: primary human bronchial epithelial cells. The method in brief: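 ELISA read-out of IL-8 in human lung bronchial epithelial primary cell cultures, 24 h post-dosing; endpoint analysed as signal increase relative to DMSO baseline.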

Read-out in test [17]: Epidermal growth factor receptor (EGFR), EGFR (gene 1956)
As to the kind of experiment: BSK_BE3C_EGFR: BioMAP Diversity Plus: BE3C Assay for Epidermal growth factor receptor (EGFR) Biomarker Activity (AID 2284281). The settings on record: primary human bronchial epithelial cells. In a few lines: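 Primary human lung bronchial epithelial cells; compound, 24 h; EGFR measured by ELISA; positive-direction fit vs DMSO baseline.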

Read-out in test [18]: KRT18 (gene 3875)
Description: BSK_BE3C_Keratin818: BioMAP Diversity Plus: BE3C Assay for Keratin 818 Biomarker Activity (AID 2284282). To be noted: primary human bronchial epithelial cells. In a few lines: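 BE3C: human bronchial epithelial primary cells, 24 h exposure, Keratin 8/18 ELISA; DMSO = negative control/baseline; cytotoxicity by parallel SRB stain (0.1% SRB after 10% TCA fixation, 560 nm).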

Read-out in test [19]: Matrix Metallopeptidase 9 (MMP9), MMP9 (gene 4318)
As to the kind of experiment: BSK_BE3C_MMP9: BioMAP Diversity Plus: BE3C Assay for Matrix Metallopeptidase 9 (MMP9) Biomarker Activity (AID 2284283). To be noted: primary human bronchial epithelial cells. The method in brief:
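Human primary bronchial epithelial cells in the BE3C system were dosed with compound for 24 h. MMP-9 was measured by ELISA, and the positive-direction response was fitted relative to DMSO as baseline. Parallel SRB staining gauged cytotoxicity.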

For the molecule `NCC(F)(F)C(F)(F)C(F)(F)C(F)(F)C(F)(F)C(F)(F)C(F)(F)F`, the outcome in [1] is “inactive”; in the test with Decorin, DCN (gene 1634) it was “inactive”; with KRT18 (gene 3875) [2] it was “inactive”; in test [3], “inactive”; in test [4] it was “inactive”; in test [5], “inactive”. In addition, the outcome in test [6], in test [7], in test [8], in test [9], in test [10] and in test [11] was inactive. In addition, the outcome in test [12], in test [13], in test [14], in test [15], in [16] and in test [17] was inactive. For the same molecule, the outcome (in the test with KRT18 (gene 3875) [18]; in test [19]) was inactive.

Broadly, the AC50 is the midpoint of the concentration-response curve, whichever way the signal moves. Consider `OCCC(F)(F)C(F)(F)C(F)(F)C(F)(F)C(F)(F)C(F)(F)C(F)(F)C(F)(F)F`, for which the AC50 was 21.5 µM (active) in test [1]; 15.1 µM (active) and 14.5 µM (active) in the test with Decorin, DCN (gene 1634); 38.6 µM (active) in the test with KRT18 (gene 3875) [2]; 15.1 µM (active) and 14.7 µM (active) in test [3]; 13.1 µM (active) and 9.78 µM (active) in test [5]; 8.17 µM (active) and 7.72 µM (active) in test [8]. Besides, the AC50 was 23.8 µM (active) and 18.6 µM (active) in test [9]; 27.2 µM (active) and 34.7 µM (active) in test [10]; 30 µM (active) and 17.7 µM (active) in [11]; 28 µM (active) and 16.3 µM (active) in test [12]; 30 µM (active) and 44.7 µM (active) in test [13]; 22.2 µM (active) and 46.7 µM (active) in test [14]. In addition, the AC50 in test [15] was 23.5 µM (active) and 18.4 µM (active); in [16], 12.3 µM (active) and 13.3 µM (active); in test [17], 21.8 µM (active); in the test with KRT18 (gene 3875) [18], 24.7 µM (active) and 16.8 µM (active); in test [19], 14.2 µM (active) and 30 µM (active). The result (in [1]; with KRT18 (gene 3875) [2]; in test [4]; in test [6]; in [7]; in [17]) was inactive.

For `C=C(C)C(=O)OCCC(F)(F)C(F)(F)C(F)(F)C(F)(F)C(F)(F)C(F)(F)F`, the outcome is “inactive” in [1]; “inactive” in the test with Decorin, DCN (gene 1634); “inactive” with KRT18 (gene 3875) [2]; “inactive” in [3]; “inactive” in test [4]; “inactive” in test [5]. For the same molecule, the result in [6], in test [7], in test [8], in test [9], in test [10] and in test [11] was inactive. Further, the outcome in [12], in test [13], in test [14], in test [15], in test [16] and in [17] was inactive. Also, the result (with KRT18 (gene 3875) [18]; in test [19]) was inactive. The AC50 in the test with KRT18 (gene 3875) [18] was 2.19 µM (active).
